Source: article PMC4336329 (PLoS ONE, 2015)
In all, about 310,000 compounds went through this assay and about 14,000 (4.5%) showed an effect of 50% or more. Effects have a minus sign here. Many of the other results were omitted from the sample, so strong results are more common in it than they were.

Target: human ether-à-go-go-related gene (hERG) potassium channel (human, UniProt Q12809)
Assay: primary screen, population patch clamp on CHO cells stably expressing hERG; higher = less effect of the substance
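Further: peak tail current of the secondary pulse compared with the same well before compound.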

Chain of human ether-à-go-go-related gene (hERG) potassium channel (Q12809 whole entry, looked up): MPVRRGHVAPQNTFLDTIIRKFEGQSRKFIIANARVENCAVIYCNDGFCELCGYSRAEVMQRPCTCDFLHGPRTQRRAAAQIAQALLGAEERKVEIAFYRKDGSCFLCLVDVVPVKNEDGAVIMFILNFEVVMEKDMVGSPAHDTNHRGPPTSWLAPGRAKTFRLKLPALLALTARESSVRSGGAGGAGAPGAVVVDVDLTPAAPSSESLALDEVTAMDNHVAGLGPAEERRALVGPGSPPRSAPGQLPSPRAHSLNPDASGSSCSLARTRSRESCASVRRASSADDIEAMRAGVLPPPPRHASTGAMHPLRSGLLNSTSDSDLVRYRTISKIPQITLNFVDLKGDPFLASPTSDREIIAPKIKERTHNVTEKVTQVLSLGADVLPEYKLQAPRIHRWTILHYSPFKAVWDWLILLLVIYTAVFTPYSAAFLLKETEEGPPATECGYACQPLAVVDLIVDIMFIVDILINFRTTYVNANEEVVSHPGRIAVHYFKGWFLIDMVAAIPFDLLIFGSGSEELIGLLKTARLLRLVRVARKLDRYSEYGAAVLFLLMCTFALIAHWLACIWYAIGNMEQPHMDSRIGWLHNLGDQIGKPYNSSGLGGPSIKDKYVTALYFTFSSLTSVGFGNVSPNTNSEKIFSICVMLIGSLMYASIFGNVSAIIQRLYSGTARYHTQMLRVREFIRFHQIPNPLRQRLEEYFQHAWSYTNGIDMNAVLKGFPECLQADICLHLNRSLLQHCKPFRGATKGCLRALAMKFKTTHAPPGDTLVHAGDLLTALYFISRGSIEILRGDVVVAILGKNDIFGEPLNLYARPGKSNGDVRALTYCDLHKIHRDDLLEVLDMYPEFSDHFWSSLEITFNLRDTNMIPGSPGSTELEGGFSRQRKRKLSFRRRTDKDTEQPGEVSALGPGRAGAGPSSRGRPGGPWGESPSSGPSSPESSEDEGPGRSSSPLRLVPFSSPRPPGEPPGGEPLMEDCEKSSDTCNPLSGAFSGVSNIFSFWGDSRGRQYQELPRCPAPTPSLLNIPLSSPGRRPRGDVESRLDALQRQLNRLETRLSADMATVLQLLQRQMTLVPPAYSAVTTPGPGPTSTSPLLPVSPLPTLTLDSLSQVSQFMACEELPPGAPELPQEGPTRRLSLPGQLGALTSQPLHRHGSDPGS

SMILES | hERG current change (%, negative = inhibition) at 10uM [%]
CCc1cc(C(=O)NNC(=S)Nc2cccc(C)c2)cs1 | 3.09
COc1ccc(-n2nnnc2SCc2nc3ccccc3s2)cc1 | -5.94
COCCCn1c(-c2ccco2)nc2ccccc2c1=O | -16
O=C(C1CCCN(S(=O)(=O)c2ccc([N+](=O)[O-])cc2)C1)N1CCCCC1 (stereo not shown) | -62
CCOC(=O)c1ccc(Oc2c(C)oc3cc(OS(C)(=O)=O)ccc3c2=O)cc1 | -66
Clc1ccc(-c2csc(N3CCc4ccccc4C3)n2)cc1 | 14.3
C=CCSC(CC)(CC)C(N)=O | 3.1
COc1cc(CCC(=O)OCC(=O)Nc2ccc(Br)cc2F)cc(OC)c1OC | -11.6
COc1cc2ncnc(NCc3ccc(Cl)cc3)c2cc1OC | -31.2
Cc1ccc(Nc2ccccc2)nn1 | 18.6
Cc1ccc(C)c(S(=O)(=O)N2CCN(C(=O)C3CCN(C(=O)c4ccc(F)cc4)CC3)CC2)c1 | -30.6
COc1ccccc1OCC(=O)N1CCN(c2ccccc2OC)CC1 | 1.3
Cc1ccc(C)n1-c1cccc(S(=O)(=O)N2CCOCC2)c1 | 7.55
CCCc1cc(=O)oc2c3c(cc(OCC(=O)NCCCn4ccnc4)c12)OC(C)(C)CC3 | -73.9
O=C(Nc1ccc(C(=O)O)cc1)/C(=C\c1ccc2c(c1)OCO2)NC(=O)c1ccc(Br)cc1 | 5.36
Cc1ccccc1-n1c(-c2ccc([N+](=O)[O-])cc2)nc2ccccc2c1=O | -0.532
CCC(=O)c1ccc2c(c1)OCCO2 | 3.36
Cc1cccc(N(Cc2ccccc2)C(=O)c2cccc(S(=O)(=O)N3CC(C)OC(C)C3)c2)c1 (stereo not shown) | -9.56
CCc1cc2c(Sc3nc4ccccc4s3)ncnc2s1 | 16.9
CCCCOc1ccc(/C=N/Nc2cc(N3CCOCC3)nc(C)n2)cc1 | -30.5
CC(C#N)(NC(=O)CN1CCN(S(=O)(=O)c2ccccc2C#N)CC1)C1CC1 (stereo not shown) | 2.51
O=C1CC(C(=O)N2CCc3ccccc32)CN1c1ccc(F)cc1 (stereo not shown) | -55.3
O=C(COC(=O)c1cc(-c2ccccc2)nc2ccccc12)NCC1CCCO1 (stereo not shown) | -22.4

SMILES | hERG current change (%, negative = inhibition) at 10uM [%]
CCOC(=O)N1CCN(C(=O)CSCC(=O)Nc2nc(-c3cccs3)cs2)CC1 | -31.4
O=C(c1ccc(-c2ccccc2)cc1)C1CCCN(C(=O)c2ccncc2)C1 (stereo not shown) | -13.4
Cc1ccc(S(=O)(=O)N2CCC(C(=O)Nc3ccc(C(C)C)cc3)CC2)cc1 | -11.5
OCCC1CN(Cc2ccc(Oc3ncccn3)cc2)CCN1CCc1ccccc1 (stereo not shown) | -55.2
COc1cc2ccccc2cc1C(=O)N1CCCC1 | 7.7
O=C(CCCC1=NS(=O)(=O)c2ccccc2N1)N1CCN(c2ccc(Cl)cc2)CC1 | -61.1
O=C(N/N=C/c1ccccn1)c1cccc(NC(=O)c2ccccc2Cl)c1 | -4.9
Cc1noc(C)c1S(=O)(=O)N1CCN(c2ccc(Cl)cc2)CC1 | -6.26
CCCCNc1nc2ccccc2n1CC(=O)Nc1ccc2c(c1)OCCO2 | -10.2
Cc1cccc(C(=O)N2CCN(Cc3nc4sc5c(c4c(=O)[nH]3)CCCC5)CC2)c1 | -58.4
COc1ccc(-c2nn(-c3ccccc3)cc2CN2CCCO2)c(F)c1 | 3.95
O=[N+]([O-])c1cccc(S(=O)(=O)Nc2ccc(Cc3ccncc3)cc2)c1 | -72.2
O=C(c1cc(S(=O)(=O)N2CCOCC2)ccc1F)N(CCc1ccccc1)Cc1ccccc1 | -4.37
Cc1cc(C)c2cc(C#N)c(NCCCNC(=O)CCC(=O)O)nc2c1 | 12.2
COc1cccc(-c2nnc(SCc3nc4ccccc4s3)n2C)c1 | -29
CCn1c(SCC(=O)Nc2nc(C)c(C)s2)nnc1-c1ccco1 | -68.8
CC(C)Oc1ccc(C(CC(=O)NCCCN(C)C)c2ccc(F)cc2)cc1 (stereo not shown) | -57.1
COCCn1c(COc2ccc(C)cc2)nc2ccccc21 | -11.9
O=C(NCCCN1CCC(Cc2ccccc2)CC1)c1ccc2nc(N3CCOCC3)sc2c1 | -66.2
CCOC(=O)c1cccc(NC(=O)c2cc3ccccc3o2)c1 | 1.39
COc1ccc(C(=O)n2nc(-c3ccco3)nc2SC)cc1OC | 3.41
CC(C)(CN1CCCCC1)NS(=O)(=O)c1ccc(Cl)cc1 | -13.4
CCC1CCCCN1C(=S)Nc1cccc(S(=O)(=O)N(C)C)c1 (stereo not shown) | -6.73
